eIF4E 4G PPI: inhibitors of eIF4E and eIF4G interaction in translation initiation; AID 782; inhibition, % at 21.7 µM; P63073+Q04637; 220,000 compounds, 0.37% hits; TR-FRET eIF4E-eIF4GI(517-606) binding, 2 h
Mcl1-Noxa inh: Mcl-1/Noxa interaction inhibition; Q07820; TR-FRET Mcl-1/Noxa peptide binding, 2 h; inhibition, % at 21.7 µM; 220,000 compounds, 1.5% hits; AID 1022;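 active = compounds that cut the protein-peptide binding signal by more than 50% relative to plate controls in a single-dose test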;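 also: His-tagged Mcl-1 with rhodamine Noxa BH3 peptide and terbium anti-His antibody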
Bim-Mcl-1: inhibitors of Bim-Mcl-1 interaction, human. 190,000 compounds, 0.1% hits. Bead-based flow cytometry, Bim peptide-Mcl-1 binding. inhibition, % at 10 µM. Q07820; in the data active = inhibition above about 40%
NCF1 inh: p47phox (human) inhibition | P14598 | p47phox/p22phox peptide binding, fluorescence polarization, 2 h | inhibition, % at 24.7 µM | 220,000 compounds, 0.53% hits
Target sequence (P14598 whole entry, looked up): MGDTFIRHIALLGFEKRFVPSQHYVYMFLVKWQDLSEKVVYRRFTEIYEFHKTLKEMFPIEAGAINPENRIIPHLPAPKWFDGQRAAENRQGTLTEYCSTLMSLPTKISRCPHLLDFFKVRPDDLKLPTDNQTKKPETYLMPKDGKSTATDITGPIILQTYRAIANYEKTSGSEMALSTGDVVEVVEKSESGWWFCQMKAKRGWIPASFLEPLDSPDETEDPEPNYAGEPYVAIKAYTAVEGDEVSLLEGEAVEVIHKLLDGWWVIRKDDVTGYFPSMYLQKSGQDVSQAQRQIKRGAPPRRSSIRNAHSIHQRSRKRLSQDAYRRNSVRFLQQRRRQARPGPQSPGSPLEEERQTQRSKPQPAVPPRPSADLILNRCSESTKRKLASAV
Mcl1 Bid PPI: disrupts binding of human Mcl-1 to Bid peptide; 220,000 compounds, 0.97% hits; inhibition, % at 21.7 µM; Q07820; TR-FRET Mcl-1/Bid-Dy647 peptide binding, 1536-well; AID 1021;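 active = compounds that cut the binding signal by more than half at the single screening dose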;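 also: His-tagged Mcl-1 with europium anti-His antibody binding Bid BH3 peptide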
14-3-3 Bad inh: disrupts binding of bovine 14-3-3 zeta to phospho-Bad peptide; 220,000 compounds, 0.71% hits; TR-FRET 14-3-3zeta/Dy647-pBad peptide displacement, 1 h; inhibition, % at 21.7 µM; P63103;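 active = inhibition above about 70%, limit read from the data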
Large screens that a line does not name were inactive. The list is not random: actives were taken first. Their share in the collection is about 3.3%.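 The calls were made as follows, unless noted: active = inhibition above about 30% (limit read from the data); inactive = the rest.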

Cn1cc(C(=O)Nc2ccc(F)c(Cl)c2)cn1	none
CC(=O)NC1C(Oc2ccccc2C)OC(CO)C(O)C1O (centres undefined)	none
CCOC(=O)CCCNC(=O)CSc1nc2ccc(OCC)cc2[nH]1	none
COc1cc(C=O)ccc1OS(=O)(=O)c1ccc(NC(C)=O)cc1	Mcl1 Bid PPI 53
Cc1ccccc1C(=O)Nc1ccc(C(=O)N/N=C/c2ccc(F)cc2)cc1	none
COc1ccc(NC2c3ccccc3C(=O)N2Cc2ccc3c(c2)OCO3)cc1 (centres undefined)	none (no result: Bim-Mcl-1)
Cc1cc(NC(=O)CSc2nc3sc(C)c(C)c3c(=O)n2C2CCCC2)no1	none
CCOC(=O)c1ccc(NC(=O)c2nc[nH]c2C(=O)N[C@@H](CC(C)C)C(=O)OCc2ccccc2)cc1	none (no result: Bim-Mcl-1)
CCc1ccc(Nc2nnc(SCC(=O)Nc3sccc3C(N)=O)s2)cc1	Mcl1-Noxa inh 53
O=C(/C=C/c1ccccc1)c1ccc(NC2=NCCCS2)cc1	Mcl1-Noxa inh 84
CCCN(C(=O)COc1ccc(Cl)cc1Cl)c1c(N)n(Cc2ccccc2)c(=O)[nH]c1=O	none
CC(C)[C@@H]1C=C(C(=O)O)O[C@H](OCCCCO)C1	eIF4E 4G PPI 97.4 (no result: Bim-Mcl-1)
COc1ccccc1N1CCN(S(=O)(=O)Cc2ccccc2Cl)CC1	eIF4E 4G PPI 31
CC(NC(=O)Nc1ccccc1)C(c1ccccc1)N1CCOCC1 (centres undefined)	none
Cc1ccc2c(c1)c1cccc3c1n2CCN3CCC(N)=O	Mcl1-Noxa inh 67
Oc1ccc(C2Nc3cccc4cccc(c34)N2)c(O)c1	Mcl1-Noxa inh 102.6
COc1ccccc1Nc1nc(-c2sc(NC(=O)c3ccccc3)nc2C)cs1	none
COc1ccc(C2C(C#N)=C(N)OC3=C2C(=O)CCC3)cc1OC (centres undefined)	Mcl1 Bid PPI 70
CCN(CC)c1ccc(/C=N/N2CCN(Cc3ccccc3)CC2)cc1	Mcl1-Noxa inh 75
COc1ccc(-n2c(CN3CCN(c4ccccn4)CC3)nc3ccc([N+](=O)[O-])cc3c2=O)c(OC)c1	none
O=C(NC(=S)NCC1CCCO1)c1ccc(Br)o1 (centres undefined)	none
Cc1ccccc1OCC(=O)N/N=C/c1ccccn1	Bim-Mcl-1 64
Cc1cc(Br)cc2cn[nH]c12	none
CCn1c(C)nc2cc(C(=O)N/N=C/c3cccc(OC)c3O)ccc21	Mcl1-Noxa inh 64.7
CC1CN(Cc2c(O)ccc3c(=O)c(-c4ccccc4)coc23)CC(C)O1 (centres undefined)	none
COC(=O)c1cc(COC(=O)c2nc3nccc(C)n3n2)oc1C	none
COc1cccc(Nc2nc(-c3sc(NC(=O)c4ccco4)nc3C)cs2)c1	Bim-Mcl-1 56
Cc1ccc(CN2C(=O)N/C(=C/c3ccc(-c4ccc(C(=O)O)cc4)o3)C2=O)cc1	Mcl1-Noxa inh 66 (no result: Bim-Mcl-1)
NNC(=O)c1cc2c(ccc3ccccc32)o1	none
COc1cc(Cc2ccc(N)c(OC)c2)ccc1N	none
O=c1c(Cl)c(N/N=C/c2ccc(Cl)cc2)cnn1-c1ccccc1	Mcl1-Noxa inh 74
N/C(=N\O)C1COc2ccccc2O1 (centres undefined)	14-3-3 Bad inh 84
COCCNC(=O)c1cc(Sc2nnc(C)s2)nc2ccccc12	none (no result: Bim-Mcl-1)
COC(=O)CCNCCSc1nnc(-c2ccco2)n1Cc1ccccc1	none (no result: Bim-Mcl-1)
Nc1nc(SCC(=O)Nc2ncc(C(F)(F)F)cc2Cl)n[nH]1	none
COc1cc(/C=C2\SC(c3ccccc3)=NC2=O)cc(Cl)c1O	Mcl1-Noxa inh 73
COc1cc(NC(=O)c2cccnc2)ccc1-c1cc2ccccc2oc1=O	Mcl1-Noxa inh 51
CC1CCc2c(C(=O)Nc3ccc(N4CCOCC4)cc3)csc2C1 (centres undefined)	Mcl1-Noxa inh 67.0
Cc1cccc2cc(/C=N/NC(=O)CN3CCOCC3)c(Cl)nc12	Mcl1 Bid PPI 86.9
COc1cc(/C=C2\SC(=Nc3ccc(O)cc3)NC2=O)cc(OC)c1OC	none (no result: Bim-Mcl-1)
Cc1ccc2nsnc2c1NC(=O)c1cncc(Br)c1	none
Cn1c(SCC(=O)Nc2ccc3nc(SCC(=O)NC4CC4)sc3c2)nnc1-c1ccccc1	none
Cc1cc(-c2cc(C(=O)NCc3ccccc3)on2)nc(S(C)(=O)=O)n1	none (no result: Bim-Mcl-1)
O=C(O)C1Cc2ccccc2CN1S(=O)(=O)/C=C/c1ccccc1 (centres undefined)	14-3-3 Bad inh 86
